# Experimental data as given in PMC7862700, “An all-to-all approach to the identification of sequence-specific readers for epigenetic DNA modifications on cytosine”.
# Legend:
# Test in all cases: DAPPL (digital affinity profiling via proximity ligation, sequencing); 10 mM Tris-HCl pH 7.5, 50 mM NaCl, 1 mM DTT, 4% glycerol, room temperature, 30 min; GST-TFs on glutathione beads, 16-mer random dsDNA library, 0.1% formaldehyde crosslink after washing; high values mean tight binding
# FEV = biological target: T1, FEV (Homo sapiens, UniProt Q99581 1-238); conditions: protein: recombinant; tags: N-terminal GST; dsDNA, one strand shown
# T1 sequence: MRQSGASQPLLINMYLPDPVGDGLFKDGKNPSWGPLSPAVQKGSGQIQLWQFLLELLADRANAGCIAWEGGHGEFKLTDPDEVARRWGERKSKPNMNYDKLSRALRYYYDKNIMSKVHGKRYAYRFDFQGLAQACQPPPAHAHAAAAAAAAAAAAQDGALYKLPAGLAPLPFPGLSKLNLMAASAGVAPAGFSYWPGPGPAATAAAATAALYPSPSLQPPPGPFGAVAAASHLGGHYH
# Summary of the method: (§1)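 Binding signal is each hexamer's read frequency for a factor divided by its frequency in the tag-only sample. The factors were GST-fused human transcription factors from yeast, captured on glutathione beads, DNA-barcoded and pooled with that sample. Pools were incubated with 200 nmole of a random double-stranded 16-mer DNA library in Tris/NaCl/DTT/glycerol buffer at room temperature for 30 min, then washed, crosslinked with 0.1% formaldehyde, proximity-ligated with BsaI/T4 ligase (1 h, 37 °C), PCR-amplified and sequenced on an Illumina NextSeq500.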
# ETV5 = ETV5 (Homo sapiens, UniProt P41161 1-510); conditions: protein: recombinant; tags: N-terminal GST; dsDNA, one strand shown
# Summary of the method: as §1
# HSF1 = HSF1 (Homo sapiens, UniProt Q00613 1-529); conditions: protein: recombinant; tags: N-terminal GST; chain copies: 3; dsDNA, one strand shown
# Summary of the method: as §1
# SPIC = biological target: T2, SPIC (Homo sapiens, UniProt Q8N5J4 1-248); conditions: protein: recombinant; tags: N-terminal GST; dsDNA, one strand shown
# T2 sequence: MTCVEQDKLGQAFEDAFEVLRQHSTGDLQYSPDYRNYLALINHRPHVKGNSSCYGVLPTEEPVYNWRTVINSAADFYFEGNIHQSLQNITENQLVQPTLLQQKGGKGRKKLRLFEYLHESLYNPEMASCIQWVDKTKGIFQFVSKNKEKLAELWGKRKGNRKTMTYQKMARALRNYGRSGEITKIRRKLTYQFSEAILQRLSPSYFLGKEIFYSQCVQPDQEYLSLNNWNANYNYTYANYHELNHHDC
# Summary of the method: as §1
# ELF4 = ELF4 (Homo sapiens, UniProt Q99607 1-663); conditions: protein: recombinant; tags: N-terminal GST; dsDNA, one strand shown
# Summary of the method: as §1
# ELK4 = biological target: T3, ELK4 (Homo sapiens, UniProt P28324-2 1-405); conditions: protein: recombinant; tags: N-terminal GST; dsDNA, one strand shown
# T3 sequence: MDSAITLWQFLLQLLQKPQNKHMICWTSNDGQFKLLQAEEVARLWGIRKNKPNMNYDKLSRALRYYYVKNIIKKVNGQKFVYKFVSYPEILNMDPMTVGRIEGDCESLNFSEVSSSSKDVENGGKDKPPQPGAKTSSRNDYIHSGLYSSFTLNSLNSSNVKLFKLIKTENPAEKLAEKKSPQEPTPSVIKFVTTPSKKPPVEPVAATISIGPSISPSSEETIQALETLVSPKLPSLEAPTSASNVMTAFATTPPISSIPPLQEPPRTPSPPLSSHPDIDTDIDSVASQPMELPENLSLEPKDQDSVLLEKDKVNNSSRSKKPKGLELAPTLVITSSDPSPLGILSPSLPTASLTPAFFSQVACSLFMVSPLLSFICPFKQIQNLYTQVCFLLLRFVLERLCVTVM
# Summary of the method: as §1
# ETV2 = biological target: T4, ETV2 (Homo sapiens, UniProt O00321 1-342); conditions: protein: recombinant; tags: N-terminal GST; dsDNA, one strand shown
# T4 sequence: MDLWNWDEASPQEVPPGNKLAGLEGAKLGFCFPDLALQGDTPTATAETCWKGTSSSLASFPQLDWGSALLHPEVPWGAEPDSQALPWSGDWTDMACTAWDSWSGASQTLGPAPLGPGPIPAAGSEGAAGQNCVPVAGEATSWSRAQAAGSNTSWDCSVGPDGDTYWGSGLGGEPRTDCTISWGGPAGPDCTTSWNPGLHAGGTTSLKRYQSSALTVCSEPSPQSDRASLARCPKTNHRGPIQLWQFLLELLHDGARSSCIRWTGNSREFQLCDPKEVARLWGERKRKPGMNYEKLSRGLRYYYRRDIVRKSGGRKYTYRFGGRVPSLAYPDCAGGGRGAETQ
# Summary of the method: as §1
# ELF3 = biological target: T5, ELF3 (Homo sapiens, UniProt P78545 1-371); conditions: protein: recombinant; tags: N-terminal GST; dsDNA, one strand shown
# T5 sequence: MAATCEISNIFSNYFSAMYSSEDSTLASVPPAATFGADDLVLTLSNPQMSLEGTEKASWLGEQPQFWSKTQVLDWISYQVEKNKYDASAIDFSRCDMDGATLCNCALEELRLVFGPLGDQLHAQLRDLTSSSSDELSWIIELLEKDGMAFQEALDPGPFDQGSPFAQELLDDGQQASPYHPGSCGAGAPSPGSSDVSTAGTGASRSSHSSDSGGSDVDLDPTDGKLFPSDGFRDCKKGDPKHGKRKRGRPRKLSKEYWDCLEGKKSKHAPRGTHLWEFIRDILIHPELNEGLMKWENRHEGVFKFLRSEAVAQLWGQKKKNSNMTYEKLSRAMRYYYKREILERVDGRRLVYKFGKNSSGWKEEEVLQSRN
# Summary of the method: as §1
# CRX = CRX (Homo sapiens, UniProt O43186 1-299); conditions: protein: recombinant; tags: N-terminal GST; dsDNA, one strand shown
# Summary of the method: as §1
# ETV1 = ETV1 (Homo sapiens, UniProt P50549 1-477); conditions: protein: recombinant; tags: N-terminal GST; dsDNA, one strand shown
# Summary of the method: as §1
# ERF = biological target: T6, ERF (Homo sapiens, UniProt P50548 1-548); conditions: protein: recombinant; tags: N-terminal GST; dsDNA, one strand shown
# T6 sequence: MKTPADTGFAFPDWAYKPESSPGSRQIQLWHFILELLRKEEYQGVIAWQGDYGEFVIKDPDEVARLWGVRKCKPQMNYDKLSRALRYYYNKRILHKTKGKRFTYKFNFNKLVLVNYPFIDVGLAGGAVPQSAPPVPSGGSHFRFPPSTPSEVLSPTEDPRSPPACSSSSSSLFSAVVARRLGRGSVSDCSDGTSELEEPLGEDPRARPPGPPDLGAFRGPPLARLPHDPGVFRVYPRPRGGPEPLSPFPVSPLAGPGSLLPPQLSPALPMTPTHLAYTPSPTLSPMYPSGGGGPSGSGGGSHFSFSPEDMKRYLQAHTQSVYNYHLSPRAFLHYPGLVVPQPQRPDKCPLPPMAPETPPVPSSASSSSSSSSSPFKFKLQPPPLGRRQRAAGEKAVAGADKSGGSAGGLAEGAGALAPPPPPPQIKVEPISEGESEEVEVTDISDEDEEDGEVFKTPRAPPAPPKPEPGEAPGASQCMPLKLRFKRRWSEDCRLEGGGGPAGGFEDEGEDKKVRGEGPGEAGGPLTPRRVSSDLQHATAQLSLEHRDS
# Summary of the method: as §1
# ETV3L = biological target: T7, ETV3L (Homo sapiens, UniProt Q6ZN32 1-361); conditions: protein: recombinant; tags: N-terminal GST; dsDNA, one strand shown
# T7 sequence: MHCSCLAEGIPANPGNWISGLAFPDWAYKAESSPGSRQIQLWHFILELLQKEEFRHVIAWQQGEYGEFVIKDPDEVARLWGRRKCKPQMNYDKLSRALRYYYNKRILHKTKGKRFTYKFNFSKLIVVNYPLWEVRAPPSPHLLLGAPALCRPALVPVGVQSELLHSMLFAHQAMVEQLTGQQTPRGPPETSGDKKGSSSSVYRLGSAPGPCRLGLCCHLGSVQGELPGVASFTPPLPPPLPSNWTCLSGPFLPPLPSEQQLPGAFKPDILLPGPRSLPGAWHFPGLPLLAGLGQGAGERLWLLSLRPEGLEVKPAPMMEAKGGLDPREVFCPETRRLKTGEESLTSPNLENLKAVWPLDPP
# Summary of the method: as §1
# ETS2 = biological target: T8, ETS2 (Homo sapiens, UniProt P15036 1-469); conditions: protein: recombinant; tags: N-terminal GST; dsDNA, one strand shown
# T8 sequence: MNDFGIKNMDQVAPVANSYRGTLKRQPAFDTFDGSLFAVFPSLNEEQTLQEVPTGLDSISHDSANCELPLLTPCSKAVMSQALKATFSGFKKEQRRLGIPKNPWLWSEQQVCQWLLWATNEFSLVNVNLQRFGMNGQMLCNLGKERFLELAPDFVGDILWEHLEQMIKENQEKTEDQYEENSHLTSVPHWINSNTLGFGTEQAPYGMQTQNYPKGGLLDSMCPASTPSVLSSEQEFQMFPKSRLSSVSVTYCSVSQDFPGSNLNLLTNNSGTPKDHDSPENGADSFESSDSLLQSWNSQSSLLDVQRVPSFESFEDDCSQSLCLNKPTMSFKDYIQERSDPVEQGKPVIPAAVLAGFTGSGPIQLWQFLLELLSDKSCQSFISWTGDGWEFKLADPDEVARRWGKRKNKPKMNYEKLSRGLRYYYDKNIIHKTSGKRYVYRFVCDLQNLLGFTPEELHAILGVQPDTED
# Summary of the method: as §1
# SPDEF = biological target: T9, SPDEF (Homo sapiens, UniProt O95238 1-335); conditions: protein: recombinant; tags: N-terminal GST; dsDNA, one strand shown
# T9 sequence: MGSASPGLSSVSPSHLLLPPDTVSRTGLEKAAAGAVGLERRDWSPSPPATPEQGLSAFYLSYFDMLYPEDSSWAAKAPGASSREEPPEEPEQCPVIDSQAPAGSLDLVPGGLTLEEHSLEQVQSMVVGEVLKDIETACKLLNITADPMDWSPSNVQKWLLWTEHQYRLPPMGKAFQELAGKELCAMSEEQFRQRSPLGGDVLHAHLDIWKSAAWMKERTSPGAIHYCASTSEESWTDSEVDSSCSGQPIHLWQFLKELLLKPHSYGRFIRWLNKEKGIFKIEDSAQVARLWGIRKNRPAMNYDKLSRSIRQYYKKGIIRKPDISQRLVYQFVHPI
# Summary of the method: as §1
# ETV7 = biological target: T10, ETV7 (Homo sapiens, UniProt Q9Y603 1-341); conditions: protein: recombinant; tags: N-terminal GST; dsDNA, one strand shown
# T10 sequence: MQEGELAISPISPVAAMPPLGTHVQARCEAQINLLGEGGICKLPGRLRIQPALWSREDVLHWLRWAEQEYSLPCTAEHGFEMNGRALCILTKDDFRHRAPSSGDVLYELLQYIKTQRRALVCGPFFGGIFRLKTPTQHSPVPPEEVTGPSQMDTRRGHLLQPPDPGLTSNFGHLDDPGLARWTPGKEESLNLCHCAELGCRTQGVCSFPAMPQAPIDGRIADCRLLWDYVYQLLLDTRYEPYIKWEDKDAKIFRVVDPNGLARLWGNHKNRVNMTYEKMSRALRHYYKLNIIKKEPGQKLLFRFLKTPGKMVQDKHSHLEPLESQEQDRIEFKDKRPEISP
# Summary of the method: as §1
# ELF5 = biological target: T11, ELF5 (Homo sapiens, UniProt Q9UKW6-2 1-255); conditions: protein: recombinant; tags: N-terminal GST; dsDNA, one strand shown
# T11 sequence: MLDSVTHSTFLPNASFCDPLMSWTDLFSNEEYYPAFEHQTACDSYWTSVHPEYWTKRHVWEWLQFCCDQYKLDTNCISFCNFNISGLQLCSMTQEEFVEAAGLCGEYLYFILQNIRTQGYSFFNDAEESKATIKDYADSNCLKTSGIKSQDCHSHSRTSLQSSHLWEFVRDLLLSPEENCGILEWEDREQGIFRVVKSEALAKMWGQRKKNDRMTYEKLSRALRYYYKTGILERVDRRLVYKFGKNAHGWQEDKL
# Summary of the method: as §1
# ETV3 = biological target: T12, ETV3 (Homo sapiens, UniProt P41162-2 1-143); conditions: protein: recombinant; tags: N-terminal GST; dsDNA, one strand shown
# T12 sequence: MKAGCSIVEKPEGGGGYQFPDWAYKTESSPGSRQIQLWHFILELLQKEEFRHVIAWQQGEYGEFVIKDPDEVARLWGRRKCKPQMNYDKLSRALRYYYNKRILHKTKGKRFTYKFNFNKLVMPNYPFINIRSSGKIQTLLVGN
# Summary of the method: as §1
# ETV6 = ETV6 (Homo sapiens, UniProt P41212 1-452); conditions: protein: recombinant; tags: N-terminal GST; dsDNA, one strand shown
# Summary of the method: as §1
# ETV5, sequence (P41161 whole entry): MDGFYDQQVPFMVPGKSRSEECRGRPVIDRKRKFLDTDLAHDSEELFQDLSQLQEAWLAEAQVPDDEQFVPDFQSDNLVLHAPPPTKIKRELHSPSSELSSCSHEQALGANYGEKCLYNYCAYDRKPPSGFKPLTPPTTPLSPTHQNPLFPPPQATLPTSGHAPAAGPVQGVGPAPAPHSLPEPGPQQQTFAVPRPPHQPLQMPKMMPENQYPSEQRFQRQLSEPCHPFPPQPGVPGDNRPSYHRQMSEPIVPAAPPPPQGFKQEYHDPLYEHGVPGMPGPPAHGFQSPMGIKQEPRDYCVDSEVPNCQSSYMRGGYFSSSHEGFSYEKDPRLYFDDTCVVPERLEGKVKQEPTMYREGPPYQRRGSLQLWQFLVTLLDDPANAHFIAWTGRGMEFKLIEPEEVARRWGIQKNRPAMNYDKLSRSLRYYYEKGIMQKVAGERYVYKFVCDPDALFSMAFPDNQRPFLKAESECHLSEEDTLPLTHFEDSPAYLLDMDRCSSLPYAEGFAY
# ETV6, sequence (P41212 whole entry): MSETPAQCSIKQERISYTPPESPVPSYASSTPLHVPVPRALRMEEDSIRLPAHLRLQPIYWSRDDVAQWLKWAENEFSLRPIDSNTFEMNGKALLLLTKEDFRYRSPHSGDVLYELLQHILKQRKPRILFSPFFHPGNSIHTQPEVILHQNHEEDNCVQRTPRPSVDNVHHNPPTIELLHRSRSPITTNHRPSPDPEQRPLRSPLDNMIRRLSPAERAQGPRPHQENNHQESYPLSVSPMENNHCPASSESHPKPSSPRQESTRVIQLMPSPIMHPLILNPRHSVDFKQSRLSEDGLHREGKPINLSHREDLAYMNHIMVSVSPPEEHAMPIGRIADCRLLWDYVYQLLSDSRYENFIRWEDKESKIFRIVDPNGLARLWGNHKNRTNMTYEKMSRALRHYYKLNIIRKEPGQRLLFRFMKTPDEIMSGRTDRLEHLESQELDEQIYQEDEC
# HSF1, sequence (Q00613 whole entry): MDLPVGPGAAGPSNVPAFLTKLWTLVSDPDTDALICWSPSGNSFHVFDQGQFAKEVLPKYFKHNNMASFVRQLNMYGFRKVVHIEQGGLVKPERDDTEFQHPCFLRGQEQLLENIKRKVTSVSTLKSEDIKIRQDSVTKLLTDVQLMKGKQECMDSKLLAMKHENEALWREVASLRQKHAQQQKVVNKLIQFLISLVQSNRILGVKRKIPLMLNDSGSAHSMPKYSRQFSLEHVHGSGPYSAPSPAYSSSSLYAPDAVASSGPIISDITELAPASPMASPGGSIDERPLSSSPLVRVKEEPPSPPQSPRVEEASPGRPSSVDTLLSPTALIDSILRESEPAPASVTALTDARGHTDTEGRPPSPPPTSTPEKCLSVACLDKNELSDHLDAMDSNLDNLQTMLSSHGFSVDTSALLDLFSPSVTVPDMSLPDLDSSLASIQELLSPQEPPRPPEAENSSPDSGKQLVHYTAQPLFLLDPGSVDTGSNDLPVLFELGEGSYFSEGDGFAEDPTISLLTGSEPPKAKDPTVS
# ETV1, sequence (P50549 whole entry): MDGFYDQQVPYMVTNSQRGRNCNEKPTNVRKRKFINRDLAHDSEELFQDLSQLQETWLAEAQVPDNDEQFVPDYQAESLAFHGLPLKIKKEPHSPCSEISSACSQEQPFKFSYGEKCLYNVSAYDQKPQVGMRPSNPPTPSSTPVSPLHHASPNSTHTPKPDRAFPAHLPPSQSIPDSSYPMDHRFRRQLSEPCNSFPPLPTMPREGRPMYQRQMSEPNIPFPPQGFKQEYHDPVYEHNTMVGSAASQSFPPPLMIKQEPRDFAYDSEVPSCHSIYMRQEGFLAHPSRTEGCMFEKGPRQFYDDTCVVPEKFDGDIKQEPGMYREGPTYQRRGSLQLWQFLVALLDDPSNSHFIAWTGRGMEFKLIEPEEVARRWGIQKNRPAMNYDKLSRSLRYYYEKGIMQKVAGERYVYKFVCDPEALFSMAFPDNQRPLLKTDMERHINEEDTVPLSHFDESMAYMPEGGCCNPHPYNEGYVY
# ELF4, sequence (Q99607 whole entry): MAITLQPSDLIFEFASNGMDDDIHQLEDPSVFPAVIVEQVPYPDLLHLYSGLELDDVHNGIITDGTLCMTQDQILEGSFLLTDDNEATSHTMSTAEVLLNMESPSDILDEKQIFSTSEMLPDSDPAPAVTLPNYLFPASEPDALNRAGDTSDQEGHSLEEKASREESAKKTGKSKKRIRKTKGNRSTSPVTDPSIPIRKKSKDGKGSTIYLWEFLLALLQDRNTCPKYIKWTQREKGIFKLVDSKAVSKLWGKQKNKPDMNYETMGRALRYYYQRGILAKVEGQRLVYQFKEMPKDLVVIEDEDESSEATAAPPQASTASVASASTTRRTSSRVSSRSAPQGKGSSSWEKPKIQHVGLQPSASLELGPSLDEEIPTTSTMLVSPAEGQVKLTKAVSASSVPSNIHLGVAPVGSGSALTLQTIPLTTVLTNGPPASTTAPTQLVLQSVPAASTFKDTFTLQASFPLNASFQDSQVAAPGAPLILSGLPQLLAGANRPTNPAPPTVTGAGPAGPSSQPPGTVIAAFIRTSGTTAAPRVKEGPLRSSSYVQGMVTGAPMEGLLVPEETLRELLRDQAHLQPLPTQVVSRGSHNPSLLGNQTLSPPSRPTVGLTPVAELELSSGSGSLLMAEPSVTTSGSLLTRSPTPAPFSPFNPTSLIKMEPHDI
# CRX, sequence (O43186 whole entry): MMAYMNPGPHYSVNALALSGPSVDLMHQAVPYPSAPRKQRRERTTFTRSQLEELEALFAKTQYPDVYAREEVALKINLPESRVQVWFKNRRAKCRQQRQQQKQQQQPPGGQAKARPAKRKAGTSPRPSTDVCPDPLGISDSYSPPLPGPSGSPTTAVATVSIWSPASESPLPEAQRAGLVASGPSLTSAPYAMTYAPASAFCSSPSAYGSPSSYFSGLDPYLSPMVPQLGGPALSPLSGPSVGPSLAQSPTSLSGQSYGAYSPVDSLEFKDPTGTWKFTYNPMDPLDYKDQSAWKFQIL
sequence,measurement,setting,value
TTCCAG,binding signal,FEV,"1.05 fold enrichment (6-mer frequency, TF over GST control)"
same,binding signal,ETV5,"1.06 fold enrichment (6-mer frequency, TF over GST control)"
same,binding signal,HSF1,"3.69 fold enrichment (6-mer frequency, TF over GST control)"
same,binding signal,SPIC,"1.02 fold enrichment (6-mer frequency, TF over GST control)"
same,binding signal,ELF4,"1.17 fold enrichment (6-mer frequency, TF over GST control)"
same,binding signal,ELK4,"1.15 fold enrichment (6-mer frequency, TF over GST control)"
same,binding signal,ETV2,"1.12 fold enrichment (6-mer frequency, TF over GST control)"
same,binding signal,ELF3,"1.05 fold enrichment (6-mer frequency, TF over GST control)"
same,binding signal,CRX,"1.68 fold enrichment (6-mer frequency, TF over GST control)"
same,binding signal,ETV1,"1.05 fold enrichment (6-mer frequency, TF over GST control)"
same,binding signal,ERF,"1.09 fold enrichment (6-mer frequency, TF over GST control)"
same,binding signal,ETV3L,"1.09 fold enrichment (6-mer frequency, TF over GST control)"
same,binding signal,ETS2,"1.12 fold enrichment (6-mer frequency, TF over GST control)"
same,binding signal,SPDEF,"1.04 fold enrichment (6-mer frequency, TF over GST control)"
same,binding signal,ETV7,"1.16 fold enrichment (6-mer frequency, TF over GST control)"
same,binding signal,ELF5,"1.18 fold enrichment (6-mer frequency, TF over GST control)"
same,binding signal,ETV3,"1.06 fold enrichment (6-mer frequency, TF over GST control)"
same,binding signal,ETV6,"1.15 fold enrichment (6-mer frequency, TF over GST control)"
